Pf Dd2 growth: inhibitors of Plasmodium falciparum Dd2 growth. activity change, % at 10 µM. actives 2.3% (n = 94,000). P. falciparum Dd2 growth, SYBR Green, 72 h; active compounds read low; in the data active = activity change below about -80%; inconclusive = no clear call, values can overlap the other calls
T cruzi growth-1: inhibitors of T. cruzi proliferation; actives 5.9% (n = 77,000); T. cruzi beta-gal in NIH3T3, GalScreen luminescence, 90 h; inhibition, % at 8.34 µM; AID 624255;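 active = mean inhibition above about 93%, with at least 55% of replicates each passing it, limit read from the data, passing the limit was not always enough; inconclusive = only one of those two conditions holds; inactive = neither condition holds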
C diff HTS: blocks growth of Clostridium difficile. actives 0.25% (n = 86,000). growth activity, negative = inhibition, % at 16 µg/mL (by protocol). Clostridium difficile clinical isolate growth, OD600, 24 h; active compounds read low. AID 1259249;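 active = mean growth activity at or below -80% and every replicate also at or below -80%; inconclusive = mean at or below -80% but some replicate above -80%; inactive = mean growth activity above -80%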;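 note: 0% = DMSO wells and -100% = levofloxacin 16 µg/mL wells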
T cruzi growth-2: inhibitors of T. cruzi proliferation; shares compounds with T cruzi growth-1; T. cruzi beta-gal in NIH3T3, GalScreen luminescence, 90 h; inhibition, % at 8.35 µM; actives 72% (n = 5,600); AID 651739;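 active = mean replicate inhibition above about 95% and at least 55% of replicates individually reaching it, limit read from the data; inconclusive = only one of the two criteria is met; inactive = neither criterion is met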
T cruzi growth-3: Trypanosoma cruzi proliferation inhibition; inhibition, % at 2.09 µM; AID 651740; actives 21% (n = 5,600); shares compounds with T cruzi growth-1; T. cruzi beta-gal in NIH3T3, GalScreen luminescence, 90 h;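 active = mean inhibition above about 95%, with at least 55% of replicates also reaching it, limit read from the data; inconclusive = meets just one of the two conditions; inactive = meets neither condition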;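 note: plate controls were neutral control median for no effect and positive control median for full effect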
NIH3T3 tox: kills mouse NIH/3T3 fibroblasts. shares compounds with T cruzi growth-1. cytotoxicity (signal decrease), % at 8.35 µM. NIH/3T3 viability, CellTiter-Glo ATP luminescence, 90 h. actives 14% (n = 5,600);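 active = mean signal decrease across replicates above about 35% based on untreated-well scatter, with enough replicates individually passing, limit read from the data; inconclusive = no rule stated though some were filed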;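 note: 0% = median of neutral control wells and 100% = median of positive control wells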
3T3 cytotox 2: cytotoxicity in mouse NIH/3T3 fibroblasts; shares compounds with T cruzi growth-1; NIH/3T3 viability, CellTiter-Glo ATP luminescence, 90 h; inhibition, % at 24.9 µM; actives 56% (n = 5,600); AID 651744;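 active = mean loss of cell viability signal at or above a set limit, and enough replicates individually reaching it; inconclusive = meets only the mean limit or only the replicate share; inactive = meets neither condition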;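 note: 0% = median of neutral control wells and 100% = median of positive control wells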
* = called active by the depositor; ? = inconclusive; / = no result given. Hits are enriched below; roughly 6.7% of the tested compounds scored in any of these assays.

SMILES	Pf Dd2 growth	T cruzi growth-1	C diff HTS	T cruzi growth-2	T cruzi growth-3	NIH3T3 tox	3T3 cytotox 2
C[C@@H]1CCCCO[C@H](CN(C)S(=O)(=O)c2ccc(F)cc2)[C@H](C)CN([C@@H](C)CO)C(=O)c2cc(NC(=O)c3ccccc3)ccc2O1	-54.1	/	-4.7	/	/	/	/
Cc1ccccc1-c1ccc([C@@H]2[C@@H](CO)N3CCCCN(C(=O)Nc4cccc(F)c4)C[C@@H]23)cc1	-30.3	3.0	25.1	/	/	/	/
COCC#Cc1ccc2c(c1)O[C@H](CN(C)S(=O)(=O)c1cccc(F)c1)[C@@H](C)CN([C@@H](C)CO)S2(=O)=O	-78.3	81.5	-2.7	/	/	/	/
COc1ccc2c3c([nH]c2c1)[C@@H](CO)N(Cc1ccccc1)CC31CCN(S(=O)(=O)c2ccc(C)cc2)CC1	-56.6	/	0.9	/	/	/	/
C[C@H](CO)N1C[C@H](C)[C@H](CN(C)C(=O)Cc2ccccn2)Oc2cc(C#Cc3ccccc3)ccc2S1(=O)=O	-85.1*	103.8*	-7.2	101.3*	26.9	27.8	24.5
C[C@H]1CCCCO[C@@H](CN(C)C(=O)Nc2ccc3c(c2)OCO3)[C@@H](C)CN([C@@H](C)CO)C(=O)c2cc(NC(=O)Cc3ccccc3)ccc2O1	-60.4	?	-1.5	102.8*	10.6	6.3	-8.6
COc1ccccc1NC(=O)N[C@@H]1C=C[C@@H](CC(=O)N2CCC(Cc3ccccc3)CC2)O[C@H]1CO	-15.6	34.0	/	/	/	/	/
C[C@H]1CN([C@@H](C)CO)C(=O)Cc2cc(NC(=O)C3CCCCC3)ccc2O[C@H]1CN(C)C(=O)Nc1cccc2ccccc12	2.1	20.0	-10.9	/	/	/	/
C[C@H]1CN([C@@H](C)CO)S(=O)(=O)c2ccc(C3=CCCCC3)cc2O[C@H]1CN(C)Cc1ccccc1	-53.3	120.1*	41.8	91.1	92.8	68.5*	105.4*
Cc1noc(C)c1S(=O)(=O)N(C)C[C@H]1Oc2ccc(NC(=O)NC3CCCCC3)cc2CC(=O)N([C@@H](C)CO)C[C@@H]1C	-17.1	29.1	-9.9	/	/	/	/
CC(C)C#Cc1ccc2c(c1)O[C@@H](CN(C)C(=O)C1CCC1)[C@H](C)CN([C@H](C)CO)S2(=O)=O	-48.7	76.1	/	/	/	/	/
C[C@H]1CN([C@@H](C)CO)S(=O)(=O)c2ccc(C#CCN(C)C)cc2O[C@H]1CN(C)Cc1ccccc1	-42.8	?	0.6	105.4*	63.9	22.4	39.4*
CCNC(=O)[C@H]1[C@H](CO)[C@H]2Cn3c(ccc(C4=CCCCC4)c3=O)[C@@H]1N2Cc1cocn1	-0.2	?	3.4	1.2	-15.5	-14.1	-17.3
C[C@@H]1CN([C@@H](C)CO)S(=O)(=O)c2ccc(C#CC3CCCCC3)cc2O[C@H]1CN(C)C(=O)Cc1ccncc1	-70.2	?	/	103.2*	78.4	17.4	103.4*
N#C[C@H]1[C@@H](c2ccc(C#Cc3cccc(F)c3)cc2)[C@H](CO)N1C(=O)C1CC1	-22.1	98.1*	-4.5	99.5*	100.4*	39.3*	95.2*
CCCNC(=O)[C@@H]1[C@@H](CO)[C@@H]2Cn3c(ccc(-c4ccccc4)c3=O)[C@@H]2N1C(=O)C1CCC1	-1.3	101.8*	1.3	16.4	19.5	-18.0	2.0
C[C@H](CO)N1C[C@H](C)[C@H](CN(C)Cc2ccc(C(=O)O)cc2)Oc2c(NC(=O)Nc3ccc(F)cc3)cccc2C1=O	20.9	5.1	-2.4	/	/	/	/
Cc1ccc(S(=O)(=O)Nc2ccc3c(c2)C(=O)N([C@H](C)CO)C[C@H](C)[C@H](CN(C)C(=O)Nc2ccccc2)OCCCC[C@@H](C)O3)cc1	-1.9	-47.4	/	/	/	/	/
N#C[C@H]1[C@H](c2ccc(C#Cc3ccc(F)cc3)cc2)[C@@H](CO)N1C(=O)C1CCC1	-62.5	92.9	-2.8	/	/	/	/
COc1ccc(S(=O)(=O)N(C)C[C@H]2Oc3c(NC(=O)Nc4ccccc4)cccc3C(=O)N([C@@H](C)CO)C[C@@H]2C)cc1	4.6	13.7	/	/	/	/	/
C[C@H]1CCCCO[C@H](CN(C)S(=O)(=O)c2cccs2)[C@@H](C)CN([C@@H](C)CO)C(=O)c2cc(NC(=O)Nc3cccc4ccccc34)ccc2O1	-60.4	30.6	0.7	/	/	/	/
COc1ccccc1CNC(=O)C[C@H]1CC[C@H]2[C@@H](COC[C@@H](O)CN2C(=O)Nc2ccccc2)O1	3.3	71.3	/	/	/	/	/
C[C@H](CO)N1C[C@H](C)[C@@H](CN(C)Cc2ccc(C(F)(F)F)cc2)Oc2ccc(NC(=O)Cc3cn(C)c4ccccc34)cc2C1=O	-21.9	118.2*	1.4	106.7*	12.7	6.0	14.0
C[C@@H]1CN([C@@H](C)CO)C(=O)c2cc(NC(=O)Cn3cnnn3)ccc2O[C@H]1CN(C)C(=O)NC1CCCCC1	28.9	73.3	-2.6	/	/	/	/

Screening results (PubChem BioAssay)
